From PubChem BioAssay
Sampled rows, rich in hits. Any-hit rate of the full collection: about 1.3%.
GRK2 inh: blocks RNA aptamer binding to human GRK2 | hit rate 0.59% among 330,000 | P25098 | bead flow cytometry, FAM-aptamer displacement from GRK2 | AID 488847 | inhibition of aptamer binding, % at 10 µM;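 active means inhibition of aptamer binding above 40%, roughly 3 SD of noise, on plates passing a quality check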;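 further: median bead fluorescence of bound FAM aptamer so fluorescent compounds give negative values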
Bfl-1 A1 inh: inhibitors of the anti-apoptotic protein A1, read as caspase activation | hit rate 0.066% among 330,000 | caspase activation, % (concentration not given with the values) | MEF A1-2A-BIM cells, Caspase-Glo 3/7 luminescence, 3 h; percent of clofoctol response, vehicle zero | AID 2462;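 active means over half of replicate activation scores above 10%, or exactly half above 10 with the replicate mean above 10; inconclusive means replicate mean below 10 yet half the replicates above 10; inactive means over half of replicates below 10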
Beta2AR agonist: agonists of human beta-2 adrenergic receptor inducing internalization; P07550; Am2.2-beta2AR cells, FAP receptor internalization, flow cytometry; response, % (no concentration beside the values); hit rate 0.43% among 340,000; AID 504454;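 active means response above a set limit, near 3 SD of response in nonfluorescent compounds, cut at about 42% in these data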
NTR1 agonist: NTR1 (human) agonism; P30989; NTR1-U2OS beta-arrestin-GFP spot imaging, agonist mode; activation, % at 20 µM; hit rate 0.17% among 330,000; AID 493036;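 active means activation at or above 40% of the spot to cytoplasm intensity ratio, with at least 20 cells analyzed; inconclusive means wells under 20 cells, flagged as cytotoxic or low count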;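 further: 0% = DMSO without peptide and 100% = 100 nM NTR1 peptide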
VLA-4 inh: inhibition in a human VLA-4 binding assay | VLA-4 expressing cells, ligand binding flow cytometry | AID 2557 | P13612 | hit rate 0.2% among 330,000 | inhibition, % (about 7 µM as worked out from the volumes in the protocol); in the data active means inhibition above about 50%
VLA-4 mod pick: confirmation of allosteric modulators of human VLA-4 integrin | inhibition, % at 6.7 µM | U937 cells, HUTS-21 LIBS mAb binding, flow cytometry; LDV ligand present at threefold Kd | shares compounds with VLA-4 inh | hit rate 2% among 1,300; in the data active means inhibition above about 40%;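 further: 0% = ligand without compound and 100% = no ligand background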
* marks the source's active call; other numbers are inactive results; ? = inconclusive; . = no result given.

SMILES	GRK2 inh	Bfl-1 A1 inh	Beta2AR agonist	NTR1 agonist	VLA-4 inh	VLA-4 mod pick
CC(=O)c1ccc(N2C(=O)CC(N3CCN(S(=O)(=O)c4ccc(C)c(C)c4)CC3)C2=O)cc1 (stereo unspecified)	0.0	-0.9	-1.3	-0.1	8.9	.
Cc1cccc(NC(=O)NCc2ccc3c(c2)cc(C)n3C)c1	31.0	0.6	9.8	-1.7	-7.9	.
CCC(C(=O)NC1CCCC1)N(C(=O)Cn1nnc(-c2ccc(C)o2)n1)c1ccccc1OC (stereo unspecified)	0.0	0.9	-0.3	0.6	4.5	.
Cc1ccc(S(=O)(=O)CCC(=O)Nc2ccc(Br)cc2)cc1	26.0	-0.2	-2.8	-0.5	2.4	.
O=[N+]([O-])c1ccc2nc(CN3CCCCC3)[nH]c2c1	0.0	1.2	-1.4	-0.1	10.1	.
NC(=O)[C@@H]1CC2(CC(c3cccc(NC(=O)[C@H]4CCC(=O)N4)c3)=NO2)CN1C(=O)c1ccc(Cl)cc1 (stereo partly specified)	2.0	0.6	-1.5	-3.3	-4.2	.
CC(C)CNS(=O)(=O)c1ccc(CCC(=O)N2CCOCC2)cc1	15.0	0.0	1.3	-2.0	-2.0	.
COc1cc(S(=O)(=O)NCc2ccncc2)ccc1Br	0.0	-0.7	1.9	-0.2	1.5	.
N#CC(C#N)=Cc1c[nH]c(=O)c(C#N)c1Nc1ccccc1	3.0	-1.4	-4.8	-0.3	18.5	.
CCc1cccc(C)c1NC(=O)C1CCN(C(=O)c2ccc([N+](=O)[O-])cc2)CC1	3.0	-0.5	-0.5	0.2	56.4*	1.3
N#Cc1cccc(NS(=O)(=O)c2ccccc2Cl)c1	0.0	-0.4	10.2	1.4	16.4	3.5
O=C(N/N=C/C=C/c1ccccc1)NC1CCCCC1	0.0	0.5	21.2	2.0	7.0	.
O=C(N/N=C/c1ccco1)c1cc2ccccc2o1	4.0	-0.2	-5.8	0.6	-0.4	.
CCCN1CCN(CCCNC(=O)c2ccc3nc(N4CCC(C)CC4)sc3c2)CC1	0.0	0.0	0.6	0.6	9.6	-2.2
COc1ccc2oc(C(=O)N3CCN(C(=O)c4ccco4)CC3)c(C)c2c1	1.0	0.8	-5.7	-1.0	2.5	.
COc1ccc(N2C(=O)CC(N(Cc3ccc(S(N)(=O)=O)cc3)C(C)=O)C2=O)cc1 (stereo unspecified)	2.0	0.2	-2.5	0.6	14.1	1.3
N#Cc1c(-c2ccccc2)nc(SCC(=O)NC2CCCCC2)[nH]c1=O	1.0	2.1	-6.3	-0.5	0.8	.
COc1ccc(Cl)cc1S(=O)(=O)N1CCN=C1Cc1ccccc1	0.0	-1.2	-8.8	0.2	-12.4	.
O=C(CNS(=O)(=O)c1ccc(Br)cc1)OCc1cc(=O)n2cc(Br)ccc2n1	16.0	-0.7	.	-1.0	46.5	-15.1
O=C(NCc1ccc(Cl)cc1)C1CCCN(C(=O)c2ccc(Cl)cc2)C1 (stereo unspecified)	2.0	1.3	-6.2	1.8	10.8	.
CC(C)c1nnc(NC(=O)CCC(=O)N2CCC(Cc3ccccc3)CC2)s1	1.0	-0.4	3.0	5.2	6.4	.
COc1ccc(C)cc1S(=O)(=O)N(C)CC(=O)N1CCCC1	2.0	-0.6	-4.8	-0.7	-2.3	.
CCN(CC)S(=O)(=O)c1cccc(C(=O)OCC(=O)Nc2ccccc2OC(F)F)c1	0.0	0.2	3.4	-0.3	-0.9	0.4
C=CCn1c(O)c(C2=c3ccccc3=NC2=O)c2ccccc21	1.0	0.6	-1.9	30.9	51.3*	-0.1
Cc1ccc(S(=O)(=O)CCC(=O)NC2CCCCC2)cc1	0.0	0.9	-2.5	-1.2	0.0	.
SMILES	GRK2 inh	Bfl-1 A1 inh	Beta2AR agonist	NTR1 agonist	VLA-4 inh	VLA-4 mod pick
O=C(c1ccc2nc(N3CCCCC3)sc2c1)N1CCN(c2ccccn2)CC1	0.0	0.5	-13.4	0.9	49.2	7.7
Cc1cc(C(=O)Nc2cccc(-c3ccc(N4CCOCC4)nn3)c2)ccc1[N+](=O)[O-]	0.0	-6.1	21.4	4.8	-12.4	.
O=C(NCCc1ccccc1)c1ccc2nc(N3CCOCC3)sc2c1	1.0	0.0	-6.5	0.7	-18.3	10.4
O=C(NCc1cccc(Cl)c1)c1ccc2nc(N3CCOCC3)sc2c1	2.0	-0.1	1.4	0.0	22.6	-0.1
Cc1c(C(=O)Nc2ccc(S(=O)(=O)N3CCOCC3)cc2)cccc1[N+](=O)[O-]	0.0	0.0	1.4	1.2	-4.0	.
CCOc1ccccc1CNC(=O)c1ccc2nc(N3CCOCC3)sc2c1	0.0	-0.6	-5.0	2.0	2.1	4.4
CC(C)[C@H](NC(=O)[C@H](Cc1ccccc1)n1c(=O)[nH]c2ccccc2c1=O)C(=O)N1CCC[C@@H]1C(=O)O	2.0	0.1	2.1	-2.0	2.4	.
COc1ccc(C(C#N)c2ccc(=O)[nH]n2)cc1 (stereo unspecified)	0.0	1.1	4.5	-1.0	55.4*	-8.6
O=C(CN1C(=O)c2ccccc2S1(=O)=O)NC1CC2CCC1C2 (stereo unspecified)	2.0	-0.2	-14.5	1.8	51.1*	5.1
C=CCOC(=O)c1ccccc1C(=O)OCC1CO1 (stereo unspecified)	.	.	-5.9	.	.	.
Cc1ccc(C)c(N2CCN(C(=O)c3ccc4nc(N5CCOCC5)sc4c3)CC2)c1	0.0	-0.3	-2.9	4.5	4.3	-0.8
CCc1cccc(C)c1NC(=O)c1ccc2nc(N3CCOCC3)sc2c1	0.0	0.2	4.2	-0.5	50.3*	4.4
COc1cc([N+](=O)[O-])ccc1NC(=O)COC(=O)c1c[nH]c(=O)[nH]c1=O	0.0	-0.4	3.0	0.8	-6.1	.
CCC(Cc1ccccc1)NC(=O)c1ccc2nc(N3CCOCC3)sc2c1 (stereo unspecified)	0.0	0.3	-2.1	1.8	10.5	3.3
CC(Sc1nnnn1-c1ccccc1)C(=O)Nc1ccc(N2CCN(C)CC2)cc1 (stereo unspecified)	0.0	0.6	-5.9	-0.1	101.7*	0.6
CCCOc1ccc(N2C(=O)CC(N(Cc3ccc(S(N)(=O)=O)cc3)C(=O)CC)C2=O)cc1 (stereo unspecified)	2.0	-0.1	18.6	3.7	-5.3	-5.0
COc1cc(OC)cc(C(=O)NNC(=S)NCc2ccco2)c1	0.0	1.4	5.8	-0.9	52.6*	8.4
NC(=O)[C@H]1CC2(CC(c3cccc(NC(=O)[C@H]4CCC(=O)N4)c3)=NO2)CN1C(=O)c1ccccc1 (stereo partly specified)	8.0	-0.6	-1.1	0.8	51.5*	6.5
CCCCN(CCCNC(=O)c1ccc2nc(N3CCOCC3)sc2c1)Cc1ccccc1	0.0	-0.1	-8.6	-1.7	-111.9	10.4
O=C(Nc1ccc(F)cc1F)c1ccc2nc(N3CCOCC3)sc2c1	0.0	-2.3	3.6	7.3	32.5	14.3
CCOc1ccc(S(=O)(=O)N2CCC(C(=O)NCCc3ccc(S(N)(=O)=O)cc3)CC2)cc1	1.0	-0.1	-11.2	0.0	4.4	.
